Experimental data: the supplement of paper PMC12632987

B1: usp_38_diff_out_14_2_108 (protein)
chain: AADKIKAATDATLAALEAAIAKAKELKERVKKDPSLAEEARKELFEAWDAVGDKVGALAKLLEENKAERATNKKATAEVNKALTEYTKAVLEALEEIAKA
B2: usp_38_diff_out_13_133_63 (protein)
chain: SAAEERRAAARARLDAAVAEVERLLEEARRALEEGDVERAERYVGEAAGVLVRTRSELMALTRDDPELRREILRRLKELERRLEELIDEVEAARREAFLA
B3: usp_38_diff_out_13_93_72 (protein)
chain: SAEEEIEKILKEVEEEAEKELEELEKEVAAGRLTVEEVLRRAGELFSYIVKKHQEIEKIAKENGLEALLKEATEKVNELINKVTERVTAMLERVAARQLA
B4: usp_38_diff_out_13_133_54 (protein)
chain: AAAEARREEARRLLEEAEKEIEKLLKEAEKALEEGNIDKAYEYVAKAAGLLLETRDRLFDLTRDDPELRREVLKRLKELEKKLNELIDKVEAAERERFLA
B5: usp_38_diff_out_13_93_69 (protein)
chain: EREERAEEIVERVERLGEELLKELEAAAADPSTTIEELLDLYSELVRRLVTATQAALAEARELGDEETVERILEISNETLLRLSELTTEALTAKAEAEAA
B6: usp_38_diff_out_13_133_59 (protein)
chain: SAAEERRREAERRLAEAERRIRELLEKAKKALEEGDIDEAERYVGEAAGIILRTRSDLMALTRDDPELRRRILRRLKELEEELNELIDEVVEAEKKRFLA
B7: usp_38_diff_out_14_2_101 (protein)
chain: AEEEIKKKKEETLKKLEEGIERLKKLKEEVKKDPSLAEKARKEAFEIHDEVADKVGELHKLILKNPELKELNKKAIKEVNEKLTEFTEALLEALEEAAAA
B8: usp_38_diff_out_13_43_66 (protein)
chain: LEEEAEKVLKELDETLGEIYNLSLELRDKIRESDPETAKKLVEIKKRLDEVGNELADARRDLEIALISGEGLEEAIKKGKEKIEKAKKTIKEAKEELEKL
B9: usp_38_diff_out_13_133_53 (protein)
chain: AAAEARRARALALLEEAEARVEKLIKEAEKALKEGKIDEARKYVAEAAGTLLRTRDELFDLTADDPELRREVLRRLKELTKRLDKVIDKVEKAERERFLA
B10: usp_38_diff_out_13_133_62 (protein)
chain: SAAEERRKEALKELEETEKKIEELLKKAKEALKEGKIEEAEKYVGEAAGLILKARSDLMAKTKDDPELRKEILKRLKELEKKLNELIDEVNEALKKKFLE
B11: usp_38_diff_out_13_133_58 (protein)
chain: SAAEERRKKALERLEEAEKKVEELLKKAEEALKEGKIEEASKYVGEAAGIIVKTRSDLMALTKDDPELRKEILKRLKELEKKLNELIDKVVEAEKKKFLA
B12: usp_38_diff_out_13_133_61 (protein)
chain: SAMEERRKEAREELEKAKKEIEELLKKAEEALKEGDIETAEKYVGEAAGLILDTRSDLMERTKDDPELRKEILKELKELEKKLNELIDKVVKAREEEFLK
B13: usp_38_diff_out_13_93_75 (protein)
chain: SLEDEAAALLAEIRAEAEALAAELEALAEAGKITIEEVLERTSALVDRIAERTRAMVARLRAAGLEALARRLEEEVNRILLDLTERVGRILERLAEREAA
B14: usp_38_diff_out_13_133_55 (protein)
chain: AAAEAARAEAEALLAETEKRVEELLKKAKEALKAGDVETAEKYVGEAAGTLLEARDRLSDLTADDPELRREVLKRLKELEEKLNELIDEVEKALREEFLK
B15: usp_38_diff_out_13_133_60 (protein)
chain: SAAEERRAEARRRLEEAEERVKALLKEAKAALKAGKIDEARKKVGEAAGVIVDTRSDLMALTRDDPELRREILKRLKELEKELDKLIDEVVKAEEEAFLA
B16: usp_38_diff_out_14_2_107 (protein)
chain: AKEEIKKKTEETLKALDEAIKAAKKLKEEVKKDPSLAEKARKELFKLWDEVGDKVGELAKLLEENKEERETNKEAVEKVNEALTKFTKAVLEALEEIEKA
B17: usp_38_diff_out_13_133_57 (protein)
chain: SAAEERRAEARARLAETEAEVEKLLKEAKAALKAGDIDEAEKKVGEAAGLILEARSDLFALTRDDPELRREIRRRLKELEKELDKLIDEVVEARKKEFLA
B18: usp_38_diff_out_13_93_70 (protein)
chain: SAEEKIKKLIEETKEKAKKKLEEMEEKVEAGELDVEEVLEEYSELMKYIVETHNEIEKLAKENGLEELLKEANKEFNELINETTEKVTEMLEKVAERQLA
B19: usp_38_diff_out_14_2_102 (protein)
chain: AEAEIEKATEETLAVLEEAIKKFEELEKEVEEDPSKAEEAFERILEEWDRAADAVGALARLLEAHPEVRETRKKAVAEVNEALTRLTEKATRALEKAAEA
B20: usp_38_diff_out_14_2_106 (protein)
chain: GEEEIKKATEETLKAIKEAIEKAKELKEKVKKDPSLAEEARKELFEAHDKVGDKVGALAKLIEEHKEYRETNKKAVKEVNEALKEYTEAVLELLEEIAEA
B21: usp_38_diff_out_13_133_56 (protein)
chain: SMAEKKREEAKKLLEETKKKVEKLLEEAEKALKEGDVEKAWEKVGEAAGTLLKARDELTDLTEDDPELRKEVLKELKKLEEKLNKLIDKVEKALREEFLK
B22: usp_38_diff_out_14_2_100 (protein)
chain: GEEELKAATDATLKTLDAAIKEAKELKKEVEEDPSKAEEARKRLFEAWDKAADAVGALAKLMEEHKELRELNKEAVEKVNKRITELTKVALEALELAAKA
B23: usp_38_diff_out_13_43_65 (protein)
chain: LREEAEKALAEADKALGEAYKLSQEIRDKIRESDPETAKKLVKLRKELDDAGNALADARVALELALHSGEGVEEAIAATRAAIAALKKKIAEAKKELAAL
B24: usp_38_diff_out_13_93_77 (protein)
chain: SLEEKAKALLAEIEARAKALLEELEELAERGEITIEEVLERSSALFDEIAAETRAMVAELEAAGKKALAEELKKKVNEIILDATEGIGKILERLAEREAA
B25: usp_38_diff_out_14_2_104 (protein)
chain: AKATIEAATAAALKAIDDGKKRLEELTKKVKEDPSKAEEAREEILAVWDEVGDAVGALAATLRANPAERATNKAATAEVNKALTEFTKKALEALEVAEEA
B26: usp_38_diff_out_13_93_74 (protein)
chain: DLEARVEALLAAQEAEADALAAELAARAAAGEITVEEILERSSALADRIAEETRRAVAELEAAGEAALARRLRERTAEILLRLTERVGAILEELAAREAA
B27: usp_38_diff_out_13_93_76 (protein)
chain: TLEEKAEALLAEIRKRAEELLKELKKLAEEGKITIEEVLERSSKLFDEIAERTRAMVAELRAAGKEALAERVEKEVNEIILKATEGVGKILEFLAEKEAA
B28: usp_38_diff_out_13_93_71 (protein)
chain: STEEEIERLVEEAEERARRELEEMREEVEAGKLNVEEVLERSSELFRWLVEKYNEIKKLAKEAGLEELLKEAEERFNELINKATEEVTEMLEKVAERELA
B29: usp_38_diff_out_13_43_64 (protein)
chain: LREKAEKALAEADAALGRAYAVSRELRDKMREVNPEDAKKLLKARKKLDEVGNALADARAALETAMILGEGVEEAIPKVQAAVAKLKAAIEEAEKLLKEV
B30: usp_38_diff_out_14_2_105 (protein)
chain: GEEEIKKATDKTLKKLEEATKKFKELKEKVKKDPSLAEEARKEAFKAWDEAGDAVGALAKLIEENKEHRATNKEATEKVNKALTEYTKAVLELLEEIAEA
B31: usp_38_diff_out_13_93_67 (protein)
chain: DKEEEAKKLLEELKKFAEEKLKELEKLAKDPSVTIEELLEKYSELVSELITKHNEVKKKLDELGDEKTKKEATKITNEALLRMSEITTEALTRKQEEAEA
B32: usp_38_diff_out_13_93_73 (protein)
chain: DPAEELRREAEELIEELRRRTDELVARLEAGEITIEEALARFSELMDEAAERLRELIARAEALGLEALAREIRRRVLEAMVEATERLGAALERAAEREAA

Biological target: T1, USP38, Q8NB14
T1 chain: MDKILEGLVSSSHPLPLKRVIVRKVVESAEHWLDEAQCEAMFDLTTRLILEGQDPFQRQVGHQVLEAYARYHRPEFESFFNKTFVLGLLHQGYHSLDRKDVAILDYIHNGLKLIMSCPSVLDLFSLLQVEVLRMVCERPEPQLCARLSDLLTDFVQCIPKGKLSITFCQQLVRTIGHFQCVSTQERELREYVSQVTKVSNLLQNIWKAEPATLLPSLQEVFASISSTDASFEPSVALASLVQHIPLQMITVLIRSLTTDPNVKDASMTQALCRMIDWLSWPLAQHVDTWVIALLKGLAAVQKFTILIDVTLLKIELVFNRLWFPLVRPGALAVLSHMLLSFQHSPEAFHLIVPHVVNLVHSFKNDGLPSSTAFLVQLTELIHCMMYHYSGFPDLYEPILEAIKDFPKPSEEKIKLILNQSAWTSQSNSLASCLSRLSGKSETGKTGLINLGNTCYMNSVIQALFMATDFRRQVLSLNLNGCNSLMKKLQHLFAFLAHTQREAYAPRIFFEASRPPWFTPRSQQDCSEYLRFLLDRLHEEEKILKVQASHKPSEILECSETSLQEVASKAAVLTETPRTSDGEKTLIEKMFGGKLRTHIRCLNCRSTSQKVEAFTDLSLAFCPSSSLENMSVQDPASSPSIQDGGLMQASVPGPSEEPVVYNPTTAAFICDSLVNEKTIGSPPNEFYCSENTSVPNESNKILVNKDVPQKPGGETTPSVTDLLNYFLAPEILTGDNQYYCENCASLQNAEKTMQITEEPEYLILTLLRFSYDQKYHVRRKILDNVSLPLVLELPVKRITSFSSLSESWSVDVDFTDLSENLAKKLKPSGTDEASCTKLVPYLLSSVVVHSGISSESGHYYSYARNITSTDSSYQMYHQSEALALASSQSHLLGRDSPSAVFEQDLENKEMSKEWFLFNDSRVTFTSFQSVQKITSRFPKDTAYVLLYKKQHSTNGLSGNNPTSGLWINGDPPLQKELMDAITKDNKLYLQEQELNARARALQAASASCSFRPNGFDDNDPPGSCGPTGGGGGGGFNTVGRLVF
Assay: median log2 fold change of GCK-ALFA target abundance (FLAG IP / Myc IP barcode read proportion) (log2 ratio); each designed protein is fused to an ALFA-tag nanobody in HEK293 cells to bring the named protein to FLAG-tagged glucokinase (GCK); Myc marks an untargeted standard; higher = target protein stabilised (more abundant)
Conditions: target protein: 3xFLAG-MCP-GCK-ALFA reporter; HEK293 landing pad (RPLP)
Outline: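 Sequencing of reverse-transcribed, amplified circular RNA barcodes from anti-FLAG and anti-Myc immunoprecipitates provided the readout for an ALFA-nanobody-fused binder library recombined into HEK293 landing-pad cells. Those cells were induced with 2 μg mL^−1 doxycycline, transfected with a plasmid expressing a FLAG-tagged target and a Myc-tagged standard, and lysed after 48 h. Target abundance is the per-binder median log2 ratio of FLAG to Myc barcode read proportions. Only barcodes at a proportion of ≥10^−7 in both replicates and binders with ≥3 barcodes per replicate were kept, with a 10^−6 pseudocount added before the two replicates were pooled.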

Binder	median log2 fold change
B1	-0.78
B2	0.0626
B3	-0.469
B4	-0.102
B5	-0.38
B6	0.136
B7	0.0029
B8	0.341
B9	0.000412
B10	0.147
B11	0.217
B12	0.145
B13	0.213
B14	0.299
B15	-0.0799
B16	-0.442

Binder	median log2 fold change
B17	0.0932
B18	-0.785
B19	-0.0129
B20	-0.23
B21	-0.0894
B22	-0.611
B23	0.148
B24	-0.0527
B25	0.0445
B26	0.136
B27	0.124
B28	-0.429
B29	-0.253
B30	-0.792
B31	0.158
B32	-0.395
